The values that follow come from PubChem BioAssay (Tox21).

Results filed as inconclusive are left out. Unmarked numbers belong to inactive results. Calls of active or inactive are those of the source. Calls come from the whole dose curve; as a rule, active = well fitted cell-killing curve with a large enough effect in the repeat runs; inconclusive = weak or mixed curves, or effect the other way; inactive = flat fitted curve, though single readings scatter.
% is set by controls: 0 for no effect and ±100 for the full control effect; potency is the fitted concentration of half-maximal effect.

A short description of the assay: cAMP Responsive Elements (CRE) small molecule antagonists, cell-based qHTS assay: qHTS cell viability counter screen (AID 2060913). Note: nearly all actives have a fitted effect of over 40% in size. The following applies: CRE-bla HEK293T viability, CellTiter-Glo luminescence, 5 h; series mostly up to 92.4 µM; viability change, negative = cytotoxic: at the top concentration. Summed up: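 Cytotoxicity read in the same wells as the CRE-bla HEK293T antagonist assay: after 3 h compound with 0.25 uM NKH477 final and 2 h beta-lactamase substrate, CellTiter-Glo luminescence measured.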
Background: In qHTS, concentration-response curves come from the screen itself.
In the case of `CC(C)(C)c1ccccc1O`, the Potency entry is “inactive”.
For `O=C(O)COc1ccccc1`, the Potency entry was “inactive”.
Regarding `CCC[CH2][Sn]([CH2]CCC)([CH2]CCC)[CH2]CCC`, the “viability change, negative = cytotoxic” value was -26%.
In the case of `[N-]=[N+]=CC(=O)OC[C@H](N)C(=O)O`, the Potency result was “inactive”.
`Oc1ccc2c3c1O[C@H]1[C@@H](O)C=C[C@H]4[C@@H](C2)NCC[C@@]341`: the “viability change, negative = cytotoxic” value is -2.4%.
Still for that read-out and setting: for `CC(=O)[O-].CC(=O)[O-].CC(=O)[O-].[Cr+3]` the value was 15%.
Still for that read-out and setting: next, `Cc1cc(C)c(C(=O)P(=O)(C(=O)c2c(C)cc(C)cc2C)c2ccccc2)c(C)c1`: 0.679%; `O=C(O)c1ccc(=O)[nH]c1`: 17.7% [at 42.5 µM].
In the case of `ClC1=C(Cl)[C@]2(Cl)[C@@H]3[C@H]4C[C@H]([C@@H]5O[C@H]45)[C@@H]3[C@@]1(Cl)C2(Cl)Cl`, the “viability change, negative = cytotoxic” value was -11.9%.
Still for that read-out and setting: next, `CNNC`: -6.6%.
On the same count and under the same terms, next, `CNCC(=O)c1ccc(O)c(O)c1`: 5.69% [at 42.5 µM]; `CSc1ccc(C(=O)C(C)(C)N2CCOCC2)cc1`: -11.8%.
On to `COP(=S)(OC)Oc1ccc([N+](=O)[O-])cc1Cl`, for which the “viability change, negative = cytotoxic” value was -10.6%.
The same measure, in the same setting: next, `CC(C)Br`: -7.96%.
The same measure, in the same setting: for `CCOC(=O)[C@]1(c2ccccc2)Oc2ccccc2[C@@H]1N` the value was -13.3%.
For `Nc1nc(N)nc(NC2CC2)n1`, the Potency result is “inactive”.
Turning to `Oc1ccc2ccc3cccc4ccc1c2c34`, the “viability change, negative = cytotoxic” value is 0.136%.
Same read-out and setting: for `N#CC(Cl)Cl` the value was -7.91%; for `Cc1cc(C)cc(OP(=O)(Oc2cc(C)cc(C)c2)Oc2cc(C)cc(C)c2)c1`, -22.5%.
Still for that read-out and setting: next, `CC/C(=N\OC/C=C/Cl)C1=C(O)CC(C2CCOCC2)CC1=O` (stereo not given): 7.75%.
Take `OC[P+](CO)(CO)CO`: the Potency entry was “inactive”.
Turning to `O=C(O)c1cc(Cl)ccc1Cl`, the “viability change, negative = cytotoxic” value was 6.42%.
On the same count and under the same terms, for `CN1C2CCC(C)(C)C1CC(OC(=O)C(O)(c1cccs1)c1cccs1)C2` (stereo not given) the value was -3.24% [at 42.5 µM]; for `CCSC(=O)N(CC)C1CCCCC1`, 0.704%.
On the same count and under the same terms, for `O=C(Nc1ccc(F)cc1F)c1cccnc1Oc1cccc(C(F)(F)F)c1` the value was -1.94%.
`CCOP(=S)(OCC)Oc1ccc2c(C)c(Cl)c(=O)oc2c1`: the Potency entry was “inactive”.
In the case of `CC(C)[C@H](C(=O)O[C@H](C#N)c1cccc(Oc2ccccc2)c1)c1ccc(Cl)cc1`, the “viability change, negative = cytotoxic” value is -14.6%.
As to `CC1COC2(c3ccccc3Cl)c3cc(Cl)ccc3NC(=O)CN12` (stereo not given), the “viability change, negative = cytotoxic” value was 3.64% [at 42.5 µM].
On the same count and under the same terms, for `N[C@@H](Cc1ccc(Oc2cc(I)c(O)c(I)c2)c(I)c1)C(=O)O` the value was -4.38% [at 42.5 µM]; for `COc1c2c(cc3c1OCO3)CCN(C)C2`, 0.673% [at 42.5 µM]; for `CC(C)[N+](=O)[O-]`, 8.99%.
For the compound `CCCCOC(=O)[C@@H](C)Oc1ccc(Oc2ccc(C#N)cc2F)cc1`, the “viability change, negative = cytotoxic” value is -3.37%.
Consider `CN(C)C(=S)[S-].CN(C)C(=S)[S-].[Cu+2]`, for which the Potency was 13.2 µM (active).
Consider `Cc1c([N+](=O)[O-])cc2c(c1[N+](=O)[O-])C(C)(C)CC2(C)C`, for which the “viability change, negative = cytotoxic” value was -6.2%.
The same measure, in the same setting: next, `OC(c1ccc(Cl)cc1)(c1ccc(Cl)cc1)c1cccnc1`: -11%.
The same measure, in the same setting: for `Cc1nnc2n1-c1sc(CCC(=O)N3CCOCC3)cc1C(c1ccccc1Cl)=NC2` the value was -0.132% [at 42.5 µM].
`O=C1C2(Cl)C3(Cl)C4(Cl)C(Cl)(Cl)C5(Cl)C3(Cl)C1(Cl)C5(Cl)C24Cl` (stereo not given): the Potency was 60.1 µM (active).
Turning to `Clc1ccc(C(c2ccccc2Cl)C(Cl)(Cl)Cl)cc1` (stereo not given), the “viability change, negative = cytotoxic” value was -19.3%.
For the compound `COc1cc(C[C@@H](C)N)c(OC)cc1C`, the “viability change, negative = cytotoxic” value was -1.48%.
With `c1ccc(CN2CCNCC2)cc1`, the “viability change, negative = cytotoxic” value is -1.05% [at 240 µM].
